# Source: PubChem BioAssay AID463082 (The Scripps Research Institute Molecular Screening Center, 2010)
# Out of some 330,000 compounds screened, about 4,900 (1.5%) were called active.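 The calls were made as follows: active = inhibition above the mean inhibition across the screen plus 3 SD (cut at about 25% in these data); inactive = the rest.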 What follows is part of a selection rich in actives, with near analogues and random picks from the rest.
# Target: Platelet-activating factor acetylhydrolase (Homo sapiens) (UniProt Q13093)
# Assay: inhibition of plasma PAF acetylhydrolase – biochemical, fluorescence polarization, human, primary screen (AID 463082);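 also: inhibitors block binding of the rhodamine activity-based probe so polarization drops; 0% = enzyme with DMSO and 100% = wells lacking pPAFAH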
# Conditions: recombinant pPAFAH, FP-rhodamine probe fluorescence polarization; at 3.39 µM; stronger effect = higher value
# Chain of Platelet-activating factor acetylhydrolase (Homo sapiens) (Q13093 whole entry, looked up): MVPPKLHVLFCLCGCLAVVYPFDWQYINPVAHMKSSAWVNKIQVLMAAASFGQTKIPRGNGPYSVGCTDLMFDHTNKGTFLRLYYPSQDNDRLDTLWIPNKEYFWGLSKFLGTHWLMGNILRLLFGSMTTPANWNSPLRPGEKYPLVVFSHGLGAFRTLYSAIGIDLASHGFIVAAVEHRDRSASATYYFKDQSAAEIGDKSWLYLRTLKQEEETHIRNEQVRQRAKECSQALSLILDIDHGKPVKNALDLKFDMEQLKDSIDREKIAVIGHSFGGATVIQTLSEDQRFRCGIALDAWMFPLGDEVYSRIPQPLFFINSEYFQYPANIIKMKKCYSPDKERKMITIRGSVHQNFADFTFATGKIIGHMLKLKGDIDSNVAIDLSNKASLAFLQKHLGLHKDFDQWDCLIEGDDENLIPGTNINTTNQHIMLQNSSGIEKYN
row,SMILES,inhibition
1,Cn1c(=O)c2c(nc(N3CCCCCC3)n2CC(O)COc2ccc(Cl)cc2)n(C)c1=O (centres undefined),4.56% (inactive)
2,CNC(=S)NNC(=O)c1oc2nc(-c3ccccc3)cc(-c3ccco3)c2c1N,11% (inactive)
3,CN(C)c1ccc(N/C=C/C(=O)C(F)(F)F)cc1,42.4% (active)
4,Clc1ccccc1CSc1nnc(-c2ccco2)c(-c2ccco2)n1,74.6% (active)
5,O=[N+]([O-])c1ccccc1SNc1ccccn1,3.58% (inactive)
6,CC(C)n1cnc2c(NCc3ccccc3)cc(OCC3CCN(C)CC3)cc21,11.1% (inactive)
7,CCCCNS(=O)(=O)c1ccc2nc(SCC(=O)Nc3cc(C)cc(C)c3)[nH]c2c1,-1.99% (inactive)
8,Cc1ccc(NC(=O)Cc2nc(COC(=O)C(C)NS(=O)(=O)c3ccc(C)cc3)cs2)cc1 (centres undefined),32.8% (active)
9,CC(C)N(C(=O)[C@H]1C[C@H](CC(=O)NCCC2=CCCCC2)C(=O)N2CCc3c([nH]c4cc(CCC(=O)N(C)C)ccc34)[C@]12C)C(C)C,16.4% (inactive)
10,Cc1cc(=O)[nH]c(SCc2ccc(Cl)cc2)n1,-2.26% (inactive)
11,COc1ccc(Cl)cc1NC(=O)COC(=O)C(CC(C)C)N1C(=O)C2CC=CCC2C1=O (centres undefined),-2.85% (inactive)
12,CCOC(=O)c1c(C)oc2cc(Sc3ccccc3)c(O)c(O)c12,27.6% (active)
13,CCC(=C/c1sc2ccc3ccccc3c2[n+]1C)/C=C1\Sc2ccc3ccccc3c2N1C,32.4% (active)
14,CC(Oc1cc2oc(=O)c3c(c2cc1Cl)CCCC3)C(=O)NCc1ccncc1 (centres undefined),7.32% (inactive)
15,O=S(=O)(Nc1ncnc2sccc12)c1cccc(F)c1,12.2% (inactive)
16,COc1cc(OC)c(/C=N/NC(=O)c2ccc([N+](=O)[O-])cc2)cc1Br,2.36% (inactive)
17,O=C(COC(=O)CC1CC2CCC1C2)NC(=O)NC1CCCC1 (centres undefined),2.89% (inactive)
18,COc1ccc(COC(=O)NC(C(=O)O)c2ccccc2)cc1 (centres undefined),-0.13% (inactive)
19,CC(=O)Nc1ccc(S(=O)(=O)Nc2nc(-c3ccc(C(C)(C)C)cc3)cs2)cc1,25.1% (active)
20,CCCn1c(N)c(C(=O)CSc2nnc(-c3cccnc3)n2-c2ccc(C)cc2C)c(=O)[nH]c1=O,4.8% (inactive)
21,Cc1cc(=O)oc2c1ccc1ccccc12,1.01% (inactive)
22,CC(=O)c1ccc(-c2ccc(Cn3c(C)nc4cc(N)c(C)nc43)cc2)cc1,3.76% (inactive)
23,OC(CNCC1CCCO1)Cn1c2ccc(Br)cc2c2cc(Br)ccc21 (centres undefined),60% (active)

row,SMILES,inhibition
1,O=C(Cc1cccs1)N1CCCC(c2nc(-c3ccc(S(=O)(=O)N4CCCC4)cc3)no2)C1 (centres undefined),3.46% (inactive)
2,CN(c1ccccc1)c1ccc(/C=c2\s/c(=C(/C#N)C(=O)C(C)(C)C)n(Cc3ccco3)c2=O)cc1,-0.46% (inactive)
3,O=C(COC(=O)c1c(Cl)cccc1Cl)Nc1cccc(S(=O)(=O)NC2=NCCCCC2)c1,0.66% (inactive)
4,O=C(Cn1cc(C(F)(F)F)ccc1=O)Nc1ccc2c(c1)OCCO2,0.39% (inactive)
5,CCC(=O)Nc1nnc(S(=O)(=O)N(CC(C)C)c2ccccc2)s1,3.99% (inactive)
6,CC(=O)Nc1cccc(Nc2nc(-c3cccs3)nc3ccccc23)c1,-12.8% (inactive)
7,N#CC1=C(N)N(c2ccc(F)cc2)C(=O)C1,-0.02% (inactive)
8,N[C@@H](Cc1ccccc1)C(=O)N1CCC(C(=O)NCC(=O)Nc2ccc(F)cc2)CC1,2.49% (inactive)
9,O=C(Nc1nnc(CCOCCOCCc2nnc(NC(=O)c3ccco3)s2)s1)c1ccco1,8.62% (inactive)
10,COC(=O)c1c(C)oc(C)c1S(=O)(=O)NCc1ccc(Cl)cc1,-8.68% (inactive)
11,C/C(=N/N1CCN(Cc2cccc3ccccc23)CC1)c1cccnc1,-3.57% (inactive)
12,CC(C)(C)C(=O)OCc1nc(-c2ccc(O)c(O)c2)cs1,27.5% (active)
13,OCCC1CN(Cc2cccc(O)c2)CCN1CCc1ccccc1 (centres undefined),-5.11% (inactive)
14,CCn1c(SCC(=O)Nc2sc(C)c(C)c2C#N)nnc1C1CC1,1.95% (inactive)
15,CC(Oc1ccccc1)C(=O)Nc1oc(-c2ccco2)c(-c2ccco2)c1C#N (centres undefined),28.7% (active)
16,CC(C)c1ccc(Nc2nnc(SCC(=O)c3nnc(-c4ccccc4)o3)s2)cc1,30.8% (active)
17,COc1ccc(/C=C2\SC(=S)N(CCC(=O)Nc3cccc(C(=O)O)c3)C2=O)cc1OC,-14.2% (inactive)
18,Cc1ccc(N=C2NC(=O)/C(=C/C=C/c3ccco3)S2)cc1C,57.3% (active)
19,Cc1cc(C)cc(NC(=O)NCc2ccccn2)c1,1.23% (inactive)
20,CN(C)S(=O)(=O)N1CCC(Oc2cccc(C(=O)NCCCC3CCCC3)c2)CC1,3.19% (inactive)
21,CCN1CCN(C(=O)C2CCN(S(=O)(=O)c3cc(Cl)ccc3Cl)CC2)CC1,3.87% (inactive)
22,Cc1cc2nc(C(F)(F)F)cc(-c3cccs3)n2n1,-3.12% (inactive)
23,O=C(CN1C(=O)c2ccc([N+](=O)[O-])cc2C1=O)Nc1nnc(C2CC2)s1,0.34% (inactive)

row,SMILES,inhibition
1,CCOC(=O)c1ccc2c(c1)nc(SCC(=O)NC(C)C)n2CC,3.79% (inactive)
2,CN(CC(=O)NC1CCCC1)S(=O)(=O)c1cnc[nH]1,5.78% (inactive)
3,COc1ccc(C(CNC(=O)c2cccc(NS(=O)(=O)c3ccc(C)c(F)c3)c2)N2CCCC2)cc1 (centres undefined),5.75% (inactive)
4,CC(=O)Nc1ccccc1OC(=O)N1CCOCC1,-0.96% (inactive)
5,O=C(COC(=O)COc1cccc(F)c1)NCC1CCCCC1,7.16% (inactive)
6,COc1ccc(S(=O)(=O)Nc2cccc3c2O[C@H](CN(C)S(=O)(=O)c2ccc(OC)cc2)[C@@H](C)CN([C@H](C)CO)C3=O)cc1,3.76% (inactive)
7,Cc1ccc(N2NC(=O)/C(=C/C=C/c3ccco3)C2=O)cc1C,21.3% (inactive)
8,COc1ccc(-c2csc3ncnc(N4CCN(S(=O)(=O)c5cccc(F)c5)CC4)c23)cc1,3.15% (inactive)
9,COc1cccc(COC(=O)C2CCN(S(=O)(=O)c3cccs3)CC2)c1OC,0.21% (inactive)
10,O=C(COC(=O)c1ncc(Cl)c(Cl)c1Cl)NCc1ccccc1,14.3% (inactive)
11,O=C(CCc1nnc2ccc(NCc3ccco3)nn12)Nc1cc(F)ccc1F,32.9% (active)
12,C/C(=N\Nc1cccc(C(=O)O)c1)c1ccc2c(c1)Nc1ccccc1S2,32.8% (active)
13,CN(C)/C=N/c1cc(=O)n(C)c(=O)n1CC1CC1,-0.49% (inactive)
14,O=C(CSc1ncnc2sccc12)NC1CCS(=O)(=O)C1 (centres undefined),4.85% (inactive)
15,Cc1cc(C(=O)CSc2nc(N)cc(=O)[nH]2)c(C)n1-c1cccc(F)c1,56.4% (active)
16,O=C(O)/C(=C/c1cccnc1)NC(=O)c1ccccc1,-3.24% (inactive)
17,CCC(C)N(C(=O)Cn1nc(C)c([N+](=O)[O-])c1C)C1CCS(=O)(=O)C1 (centres undefined),-1.29% (inactive)
18,Cc1c(C(=O)N/N=C/c2ccccc2)[nH]c2c([N+](=O)[O-])cccc12,2.71% (inactive)
19,C=C(C)CNC(=S)N/N=C/c1ccccc1OCC(=O)O,0.9% (inactive)
20,O=[N+]([O-])C(=c1ccc2c(c1)N1C3=C(CCCC3)CC3CCCCC31N=2)[N+](=O)[O-] (centres undefined),33.6% (active)
21,CCSCc1nc(N)nc(NCCc2ccccc2)n1,5.83% (inactive)
22,CCCCOc1ccc(N(CC(=O)NCC2CCCO2)C(=O)CCC(=O)Nc2cc(C)ccn2)cc1 (centres undefined),10.7% (inactive)
23,O=C(CO/N=C/c1ccccc1O)NNC(=O)c1ccccc1Cl,0.6% (inactive)

row,SMILES,inhibition
1,COC(=O)c1ccc(CNC(=O)c2ccc3oc(C(C)C)nc3c2)cc1,-0.67% (inactive)
2,C=CCn1c(Oc2ccc(C(=O)OC)cc2)nc2c1c(=O)n(C)c(=O)n2C,-2.33% (inactive)
3,O=C(NC(=S)Nc1ccc(Cl)c(C(=O)O)c1)c1cncc(Br)c1,0.25% (inactive)
4,O=c1cc(CN2CCN(S(=O)(=O)/C=C/c3ccccc3)CC2)c2ccc(O)cc2o1,2.78% (inactive)
5,CCCCCCSc1ccc([C@@H]2[C@@H]3C(=O)N(CC)C(=O)[C@@H]3[C@]3(C(=O)OC)CCCCN23)cc1OC,26.9% (active)
6,CC1c2nc3ccccc3n2C(CC(=O)NCCCN2CCOCC2)C(=O)N1Cc1ccccc1 (centres undefined),3.44% (inactive)
7,COc1ccc(S(=O)(=O)NCc2cccnc2)cc1NC(=O)c1ccc(C)cc1,0.8% (inactive)
8,Cc1cc(=O)[nH]c(SCc2cccc(F)c2)n1,-3.14% (inactive)
9,CCCCN1C(=O)C(=O)N(CC(=O)Nc2cccc(C(C)=O)c2)C1=O,-0.13% (inactive)
10,O=C(Nc1cccn(Cc2c(Cl)cccc2Cl)c1=O)c1ccc(Cl)cc1,-3.34% (inactive)
11,CC(=O)N1c2ccc(S(=O)(=O)NCCC(=O)N(C)C3CCCCC3)cc2CC1C (centres undefined),1.62% (inactive)
12,Cc1ccc(C(=O)N/C(=C/c2cccs2)C(=O)NCC2CCCO2)cc1 (centres undefined),-4.31% (inactive)
13,COc1ccc(S(=O)(=O)NCC(c2ccco2)N2CCOCC2)cc1 (centres undefined),-0.61% (inactive)
14,C[C@H](NC(=O)c1ccccc1Cl)C(=O)OCCOc1cccc(Cl)c1,0.09% (inactive)
15,COc1cccc(CNC(=O)CCC2CCCN(C(=O)c3ccoc3C)C2)c1 (centres undefined),5.56% (inactive)
16,COc1ccc(/C=C/C(=O)c2ccc(NS(=O)(=O)c3ccc(C)cc3)cc2)cc1O,23.6% (inactive)
17,COc1cc(CN2CCC(C(N)=O)CC2)ccc1OCc1ccccc1,0.32% (inactive)
18,CCc1ccc(N2CC(O)=C(c3nc4ccccc4c(=O)[nH]3)C2=N)cc1,-1.78% (inactive)
19,Cc1cccc(-n2c(C)cc(/C=N/NC(N)=S)c2C)c1,-4.16% (inactive)
20,O=[N+]([O-])c1ncc(Br)cc1Nc1ccccc1,0.58% (inactive)
